Test results as given in PubChem BioAssay (NCI).
This is part of a sample that, as a whole, favours compounds with a hit. Of some 83,000 tested, about 20% had one in any assay.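 Note: values are percent growth. 100 is the growth of untreated cells, values between 100 and 0 indicate rising inhibition; between -100 and 0 indicates cell death.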 The source made the active and inactive calls. Rule for the calls: active = growth percent below 10; inactive = the rest.

What follows are compounds tested on MDA-MB-231 breast (assay: NCI-60 one-dose screen, 48 h (100 = growth as untreated, 0 = no growth, -100 = all killed)). Conditions: 10 µM unless noted.

| SMILES | growth |
| --- | --- |
| CC(c1cc(Cl)ccc1O)c1cc(Cl)ccc1O | 43.8% (inactive) |
| COc1cc2c(cc1OCCCOc1ccc(-c3cc4ccccc4c4ccccc34)cc1)N=C[C@@H]1CCCN1C2=O | -71.2% (active) |
| COc1cc2c(cc1OCCCCCn1c(-c3ccc(OCc4ccccc4)cc3)nc3cc(N4CCOCC4)ccc31)N=C[C@@H]1CCCN1C2=O | 9.63% (active) |
| CSc1ccc2c(c1)N(CCC1CCCCN1C)c1ccccc1S2 (stereo not given) | 46.3% (inactive) |
| O=C(CSc1nnc(Nc2ccccc2)s1)NCCc1ccc(F)cc1 | 91.5% (inactive) |
| CCC(c1ccccc1)c1noc(CCN(CC)CC)n1 (stereo not given) | 106% (inactive) |
| Cn1c(=O)c2c(nc(Br)n2CCC(=O)Nc2ccc(F)cc2)n(C)c1=O | 102% (inactive) |
| CCC1=C(c2ccc(OC)cc2)C(C)Oc2cc(OC(C)=O)ccc21 (stereo not given) | 90.4% (inactive) |
| O=C1C2C3C=CC(O3)C2C(=O)N1Nc1ccccc1 (stereo not given) | 99.8% (inactive) |
| Cc1cc(C)n2nc(SCC(=O)Nc3sc4c(c3C(N)=O)CCC4)nc2n1 | 99.2% (inactive) |
| COc1ccc(Nc2ccnc(NCCCNc3ccnc4cc(Cl)ccc34)n2)cc1 | -73.4% (active) |
| Oc1[nH]c2ccccc2c1/C=c1/ccc2c(c1)N=C(c1cc(F)cc(F)c1)N=2 | 53.8% (inactive) |
| CCC1=C(c2ccc(OC)cc2)C(C)(C)Oc2c1ccc(O)c2CN1CCCC1 | 24.2% (inactive) |
| CN(C)c1ccc(/C=C(\C#N)c2nc3ccccc3c(=O)[nH]2)cc1 | 76% (inactive) |
| Cc1cccc(Cl)c1NC(=O)c1ccc2nc(NC(=O)NC3CC(C)(C)NC(C)(C)C3)sc2c1 | 54% (inactive) |
| CCC(=O)Nc1ccccc1C#C/C=C\C#Cc1ccccc1C(F)(F)F | 55.6% (inactive) |
| Nc1ccc2c3c(cccc13)-c1ccccc1-2 | 76.5% (inactive) |
| CC[C@]1(O)CC2CN(CCc3c([nH]c4ccccc34)[C@@](C(=O)OC)(c3cc4c(cc3OC)N(C)[C@H]3[C@@](O)(C(=O)OC)[C@H](OC(C)=O)[C@]5(CC)C=CCN6CC[C@]43[C@@H]65)C2)C1 (stereo not given in full) | 5.18% (active) |

| SMILES | growth |
| --- | --- |
| COc1ccc(/C=N/NC(=O)c2ccc(S(C)(=O)=O)cc2)cc1OC | 106% (inactive) |
| C=CCCCCCCCCC(=O)[O][Sn]([CH2]CCC)([CH2]CCC)[CH2]CCC | -81.7% (active) |
| Cc1cc(CC(=O)O)n(C)c1C(=O)c1ccc(Cl)cc1 | 109% (inactive) |
| Fc1ccc(-c2nnc(/C=C/c3cn(-c4ccccc4)nc3-c3ccccc3)o2)cc1 | 94.2% (inactive) |
| COC(=O)[C@]12CC[C@@H](C)[C@H](C)[C@@H]1C1=CC[C@@H]3[C@@]4(C)C=C(O)C(=O)[C@@]5(C)COC(=C54)C[C@@]3(C)[C@]1(C)CC2 | -52.7% (active) |
| Nc1ccc(S(=O)(=O)Nc2ncccn2)cc1 | 98.6% (inactive) |
| CC1CC(C)/C(=N/NC(N)=O)C(C(O)CC2CCC(=O)NC2=O)C1 (stereo not given) | 46.9% (inactive) |
| O=C(/C=C/c1cc2ccccc2[nH]c1=O)c1ccc(Cl)cc1 | 32.2% (inactive) |
| CSc1nc2c(c(=O)[nH]1)C(c1ccc(Cl)cc1)C1=C(N2)/C(=C/c2ccc(Cl)cc2)CNC1 (stereo not given) | 40.4% (inactive) |
| ClC1=C(Cl)C(Cl)=C(Cl)C1=Cc1ccc(Cl)cc1 | 14.3% (inactive) |
| O=C1C(Cl)=C(N=Nc2c(Cl)c(O)c3ccccc3c2O)C(=O)c2ccccc21 | 61.2% (inactive) |
| N#Cc1cnc2cc(OC[C@H](O)CO)c(NC(=O)CC3CSSC3)cc2c1Nc1ccc(OCc2cccc(F)c2)c(Cl)c1 | -54.9% (active) |
| CN(CC(=O)Nc1nc2ccccc2[nH]1)S(=O)(=O)c1ccc(Cl)cc1 | 99.6% (inactive) |
| COC(=O)[C@]12CC[C@@H](C)[C@H](C)[C@@H]1C1=CC[C@@H]3[C@@]4(C)C[C@@H](OC(=O)c5ccco5)[C@H](O)[C@@](C)(CO)[C@@H]4[C@H](O)C[C@@]3(C)[C@]1(C)CC2 | -65.7% (active) |
| Fc1ccc(-c2nc(Nc3ccc(-c4nc5ccccc5[nH]4)cc3)nc(N3CCOCC3)n2)cc1 | -76.7% (active) |
| CO[C@H]1/C=C/O[C@@]2(C)Oc3c(C)c(O)c4c(O)c(c(/C=N/N5CCN(C)CC5)c(O)c4c3C2=O)NC(=O)/C(C)=C\C=C\C(C)[C@H](O)[C@@H](C)[C@@H](O)[C@@H](C)[C@@H](OC(C)=O)[C@@H]1C (stereo not given in full) | 98.5% (inactive) |
| COc1ccc(-n2nnc(C(=O)O)c2-c2cc(OC)c(OC)c(OC)c2)cc1 | 122% (inactive) |
